Screening data as filed in PubChem.
Cruzain Triton – blocks cruzain activity in presence of Triton detergent; P25779; purified cruzain, Z-FR-AMC fluorescence, 0.01% Triton; Potency, µM, for the others: max response, negative = inhibition, most hits filed as inhibitors; hit rate 0.43% among 200,000; AID 1478;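 also: plate controls were neutral wells for no effect and buffer without enzyme for full effect; nearly all actives have a fitted effect of over 40% in size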
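Z-FR-AMC hydrolysis (2 uM substrate) by cruzain (1.5 nM) monitored kinetically at ex 360/em 450 nm after 15 min room-temperature compound exposure; 0.01% Triton X-100, pH 5.5, 5 mM DTT.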
Cruzain noTriton – blocks cruzain activity in detergent-free assay | purified cruzain, Z-FR-AMC fluorescence, no detergent | hit rate 2.3% among 200,000 | Potency, µM, without a hit: max response, negative = inhibition, actives largely listed as inhibitors | P25779;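 also: plate controls were enzyme without inhibitor for no effect and buffer without enzyme for full effect; nearly all actives have a fitted effect of over 40% in size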
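Purified cruzain at 1.5 nM, pre-incubated 15 min with compound at room temperature in 100 mM sodium acetate pH 5.5, 5 mM DTT, 0.00005% Triton X-100. Reaction started with 2 uM Z-FR-AMC; AMC fluorescence increase over 60 s gives rate.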
Papain counter – papain (Carica papaya) inhibition counter-screen | shares compounds with Cruzain Triton | purified papain, Z-FR-AMC fluorescence cleavage | Potency, µM, without a hit: max response, negative = inhibition, most hits filed as inhibitors | hit rate 41% among 410;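 also: 0% = no-compound wells and -100% = no-enzyme wells; nearly all actives have a fitted effect of over 35% in size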
Target sequence (P00784 whole entry, looked up): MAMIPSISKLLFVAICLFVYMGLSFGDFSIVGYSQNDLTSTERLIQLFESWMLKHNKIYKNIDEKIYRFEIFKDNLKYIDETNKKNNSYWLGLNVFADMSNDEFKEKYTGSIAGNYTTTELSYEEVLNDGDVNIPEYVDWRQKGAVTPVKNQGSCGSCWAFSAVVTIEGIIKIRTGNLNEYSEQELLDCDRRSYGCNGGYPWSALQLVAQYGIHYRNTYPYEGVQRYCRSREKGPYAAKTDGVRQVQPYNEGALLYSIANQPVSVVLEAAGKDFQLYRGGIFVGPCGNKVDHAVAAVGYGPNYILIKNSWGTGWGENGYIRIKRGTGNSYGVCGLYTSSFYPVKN
* hit, by the source's call; ? = inconclusive; . = not tested or not shown. Sampled rows, rich in hits. Any-hit rate of the full collection: about 2.4%. Calls follow the shape of the dose curve; as a rule, active = well fitted curve in the direction sought with a large enough effect; inconclusive = small, poorly fitted or top-dose-only effect, or another doubt; inactive = no such curve, though single readings can be large; an effect the other way counts as inactive or inconclusive. Potency is read from the fitted curve at half-maximal effect.

SMILES	Cruzain Triton	Cruzain noTriton	Papain counter
C[C@H](CCC(=O)O)[C@H]1CC[C@@H]2[C@@H]3[C@@H](O)C[C@H]4C[C@@H](O)CC[C@@]4(C)[C@H]3CC[C@@]21C	-7%	?	4%
CCN(CC)CCNc1ncnc2c1[nH]c1ccc(OC)cc12	4%	?	.
COc1cccc(-n2cc(C(=O)NCCc3cccc(C)c3)c3ccccc3c2=O)c1	-4%	14%	.
COc1cccc2c1[C@@H]1CN(CCCCn3c(=O)[nH]c4c(sc5ncc(-c6ccccc6)nc54)c3=O)C[C@@H]1CO2	28µM*	?	-13%
Cc1ccc2nc(/C(C#N)=C\c3ccc([N+](=O)[O-])o3)[nH]c2c1	-7%	?	.
Cc1ccc(C)c(OCCn2c(CCNC(=O)C3CCCCC3)nc3ccccc32)c1	1.3µM*	1%	4%
Cc1nc(NC(=O)COC(=O)CCc2nc3ccccc3s2)c(Cl)cc1Cl	-4%	-6%	.
NCCSSCCN	0%	1%	.
O=C(CNC(=O)c1ccccc1)OC(C(=O)Nc1cc(C(F)(F)F)ccc1Cl)c1ccccc1 (configuration not stated)	7.1µM*	10µM*	-17%
COc1ccc(CC(=O)NCc2ccccc2Cl)cc1S(=O)(=O)N1CCOCC1	-5%	-3%	.
CN1CCN(c2ccccc2NC(=O)c2ccc(-c3ccc(Cl)cc3Cl)o2)CC1	-20%	1%	.
Cc1ccccc1OCCn1c(CCNC(=O)C2CCCCC2)nc2ccccc21	1.4µM*	-2%	-3%
Cc1ccc(NC(=O)C2CCN(S(=O)(=O)c3cccc4nonc34)CC2)nc1	1%	2%	.
N#Cc1nc(-c2cccc3ccccc23)oc1NCCN1CCOCC1	-30%	-4%	.
O=C(NCCc1nc2ccccc2n1CCOc1cccc2ccccc12)C1CCCCC1	.	.	3%
O=C(CSc1ccc2nc(-c3ccccc3)cn2n1)Nc1ccccc1C(F)(F)F	0%	-9%	.
COc1ccc(CC(=O)Nc2cccc(-c3csc(C)n3)c2)cc1	-7%	-16%	.
COC(=O)COc1ccc(S(=O)(=O)N2CCc3ccccc3C2)cc1C	-3%	8%	.
O=C(Nc1c(Cl)cccc1Cl)c1ccc(-c2ccccc2)cc1	1%	-9%	.
CCCC(=O)O[C@@H]1C[C@@H](C)N(C(=O)c2ccccc2)c2ccc(C)cc21	-5%	-2%	.
COc1ccc(-c2oc(NC(=O)CCl)c(C#N)c2-c2ccc(OC)cc2)cc1	-12%	-24%	.
CCNc1nc(C#N)nc(NCC)n1	.	.	-8%
O=C(CSc1ccccn1)c1ccc2c(c1)OCO2	-1%	-9%	.
O=C(NCCc1nc2ccccc2n1CCCCOc1ccccc1)C1CCCCC1	.	.	25µM*
CC1(C)[C@@H](CC(=O)O)CCC[C@@H]1CC(=O)O	5%	2%	.
SMILES	Cruzain Triton	Cruzain noTriton	Papain counter
CC12CCC(C(=O)Nc3cc(Cl)ccc3Cl)(C/C1=N\O)C2(C)C (configuration not stated)	2%	15%	.
CC(=O)NCCc1nc2ccccc2n1Cc1ccc(C)cc1	1%	-1%	.
Cc1ccc(OCC(=O)Nc2ccccc2C(=O)OCc2cc(=O)n3ccsc3n2)cc1	0%	9%	.
Cc1ccc(-n2c(=O)c3oc4ccccc4c3n(Cc3ccccc3F)c2=O)cc1C	1%	-2%	.
CC(C)C(=O)NC(c1ccco1)c1ccc2cccnc2c1O (configuration not stated)	0%	-8%	.
COc1cccc(OCc2nc3ccccc3n2CCOc2ccccc2)c1	-6%	-6%	.
COC(=O)Cn1c(=NC(=O)c2ccc(Cl)s2)sc2cc(C)ccc21	22µM*	20µM*	14µM*
CCC(C)NC(=O)c1ccc2nc(-c3cccs3)c(-c3cccs3)nc2c1 (configuration not stated)	.	.	-3%
CCOc1ccc2[nH]c(=O)c(CN(Cc3nnnn3Cc3ccco3)C3CCCCC3)cc2c1	6.3µM*	10µM*	-9%
CCn1c(SCC(=O)N2CCCc3ccccc32)nnc1-c1ccoc1C	4%	-5%	.
Cc1ccc(S(=O)(=O)N2CCCOC2CNC(=O)C(=O)NCCc2c[nH]c3ccccc23)cc1 (configuration not stated)	-5%	?	.
O=C(NCCc1nc2ccccc2n1CCCOc1ccccc1)C1CCCCC1	.	.	-20%
CCN1CCCC1CNc1ncnc2c1[nH]c1ccc(Cl)cc12 (configuration not stated)	25µM*	16µM*	-3%
Cc1ccc2[nH]c(=O)c(NC(N)=S)nc2c1	1.8µM*	1.6µM*	1%
COC(=O)CCC(C)C1CCC2C3C(O)C[C@@H]4CC(O)CC[C@@]4(C)C3CC(O)[C@]12C (some centres not stated)	0%	?	3%
Cc1cc(/C=C2/NC(=O)N(Cc3ccccc3F)C2=O)c(C)n1-c1ccccn1	-6%	?	.
Cc1cc(=O)n2[nH]c(N)c(N=Nc3ccccc3)c2n1	-6%	-5%	.
CCc1ccc(OCCn2c(CCNC(=O)C3CCCCC3)nc3ccccc32)cc1	.	.	-5%
CC1=C(C(=O)Nc2cccnc2)C(c2cccc(O)c2)n2nc(SCc3ccccc3)nc2N1 (configuration not stated)	-1%	?	.
Cc1ncc(CO)c2cc(C(N)=O)c(=Nc3ccccc3)oc12	-1%	3%	.
Cc1nn(Cc2c(Cl)cccc2Cl)c(C)c1NC(=O)c1sc2ccccc2c1Cl	-6%	-3%	.
COC(=O)COc1cccc(-n2cnnn2)c1	1%	8%	.
c1ccc(N/N=C(\Cc2nc3ccccc3[nH]2)c2ccccc2)cc1	-16%	-28%	.
COCC(=O)N1CCC[C@@]2(CCN(Cc3cc(C(F)(F)F)cc(C(F)(F)F)c3)C2)C1	0%	-2%	.
O=C(NCCc1nc2ccccc2n1CCCOc1ccccc1Cl)C1CCCCC1	.	.	-17%
SMILES	Cruzain Triton	Cruzain noTriton	Papain counter
CCSc1nnc(NC(=O)/C=C/c2ccc3c(c2)OCO3)s1	16µM*	16µM*	7%
COc1cccc(OC)c1-c1nn2c(-c3n[nH]c4c3CCC4)nnc2s1	.	.	16µM*
Clc1ccc2[nH]c3c(NCCCN4CCOCC4)ncnc3c2c1	16µM*	13µM*	4%
CC(C)(C)NC(=O)CN1CCC(O)(c2ccc3c(c2)OCO3)CC1	1%	-1%	.
O=C1N/C(=C/c2ccco2)C(=O)N1Cc1ccccc1F	-7%	1%	.
CCSc1nnc(NC(=O)c2ccc(Br)s2)s1	-2%	25µM*	14%
CCN(Cc1ccccc1)c1nc2c(S(=O)(=O)c3ccccc3)nnn2c2ccc(Cl)cc12	-3%	?	32µM*
